Giardia kill = Small Molecules that selectively kill Giardia lamblia: qHTS; Giardia lamblia trophozoite viability; activity change, % at 7.66 µM, hits read low; 340,000 compounds, 0.15% hits; in the data active = activity change below about -80%; inconclusive = between about -30% and that limit;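 also: parasites exposed to compound for two days anaerobically before the ATP read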
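Viability, read as ATP luminescence: trophozoites at 100 cells/well, compound added, 48 hrs anaerobic at 37 deg C, then 15-30 min room-temperature development before reading.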
Pin1 inh = qHTS Assay to Find Inhibitors of Pin1; Pin1 FP peptide displacement, HiFluor488, 10 min; Potency, µM (highest dose often 115 µM), for inactives: top-dose activity, negative = inhibition, most hits filed as inhibitors; 390,000 compounds, 0.009% hits; active = well fitted inhibition curve with a large enough effect in the polarisation, with a control signal flat, not every such curve was filed as active; inconclusive = small, poorly fitted or top-dose-only effect, or effect the other way, or a change in a side signal; inactive = no such curve, though single readings can be large or run the other way; the % refers to the polarisation; also: potency is read from the fitted curve at half-maximal effect
TrxR1 substrate = qHTS Assay for Substrates of Mammalian Selenoprotein Thioredoxin Reductase 1 (TrxR1): qHTS; Thioredoxin reductase 1, cytoplasmic (Rattus norvegicus), O89049; purified TrxR1 substrate turnover, NADPH consumption readout; Potency, µM (highest dose often 114 µM), inactives show at the top dose activity change, negative = substrate turnover; 390,000 compounds, 0.01% hits; AID 588456, 2011; also: potency is read from the fitted curve at half-maximal effect; nearly all actives have a fitted effect of over 50% in size
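Rat TrxR1, dispensed at 90 nM, was prereduced with 400 uM NADPH (final) for 5 min at ~22 deg C, then incubated with compound 15 min before 400 uM selenite. A first-read NADPH fluorescence drop versus no-compound background flagged substrates.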
TrxR1 inh = qHTS Assay for Inhibitors of Mammalian Selenoprotein Thioredoxin Reductase 1 (TrxR1): qHTS. Thioredoxin reductase 1, cytoplasmic (Rattus norvegicus), O89049. recombinant rTrxR1, NADPH fluorescence consumption, selenite substrate. AID 588453, 2011. Potency, µM (series often up to 114 µM), inactives show at the highest dose activity change, negative = inhibition, most hits filed as inhibitors. 390,000 compounds, 1% hits; also: potency is read from the fitted curve at half-maximal effect; nearly all actives have a fitted effect of over 65% in size
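Rat TrxR1 (90 nM in the dispensed reagent) was pre-reduced with 400 uM NADPH for 5 min at room temperature, then incubated with compound for 15 min. After 400 uM selenite was added, NADPH fluorescence (Ex 340/Em 450 nm) was followed for 8 min.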
KAT2A inh = qHTS Assay for Inhibitors of GCN5L2; GCN5L2 HAT assay, ThioGlo1 CoA-SH fluorescence; 390,000 compounds, 0.21% hits; AID 504327, 2011; Potency, µM (top dose mostly 58.9 µM), without a hit: at the highest dose activity change, negative = inhibition, actives largely listed as inhibitors; also: potency is read from the fitted curve at half-maximal effect
Target sequence (Q92830 whole entry, looked up): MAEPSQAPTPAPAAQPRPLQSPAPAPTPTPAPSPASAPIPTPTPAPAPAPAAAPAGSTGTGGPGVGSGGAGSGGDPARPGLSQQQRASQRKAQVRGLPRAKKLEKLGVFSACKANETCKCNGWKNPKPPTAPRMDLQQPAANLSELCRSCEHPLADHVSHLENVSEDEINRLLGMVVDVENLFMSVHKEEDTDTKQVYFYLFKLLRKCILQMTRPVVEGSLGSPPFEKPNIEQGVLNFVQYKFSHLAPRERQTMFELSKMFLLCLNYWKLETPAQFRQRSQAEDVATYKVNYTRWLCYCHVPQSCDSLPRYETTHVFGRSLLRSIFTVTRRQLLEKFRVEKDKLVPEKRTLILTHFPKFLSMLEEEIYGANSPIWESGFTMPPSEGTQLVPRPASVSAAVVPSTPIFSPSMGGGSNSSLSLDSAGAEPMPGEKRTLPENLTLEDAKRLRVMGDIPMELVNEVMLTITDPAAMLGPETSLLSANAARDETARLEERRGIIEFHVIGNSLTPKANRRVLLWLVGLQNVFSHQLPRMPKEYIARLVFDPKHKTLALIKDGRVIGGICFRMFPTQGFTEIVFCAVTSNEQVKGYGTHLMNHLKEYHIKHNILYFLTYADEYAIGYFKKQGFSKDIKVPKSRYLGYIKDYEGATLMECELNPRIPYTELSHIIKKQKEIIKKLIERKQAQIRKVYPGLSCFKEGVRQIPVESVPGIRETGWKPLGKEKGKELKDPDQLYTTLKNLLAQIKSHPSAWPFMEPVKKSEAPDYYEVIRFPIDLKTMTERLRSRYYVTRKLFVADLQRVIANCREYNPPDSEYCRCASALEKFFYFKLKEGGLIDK
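Free CoA generated was detected with ThioGlo1 (50uM) fluorescence at Ex340nm/Em540nm, read immediately and after 20 min at room temperature. Enzyme, 20 nM in HEPES pH 7.5 buffer, saw compounds 15 min before adding 75uM H3(1-25) peptide and 70uM acetyl-CoA.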
GALK inhibitor = qHTS Assay for Inhibitors of Human Galactokinase (GALK); Purified GALK, Kinase-Glo residual ATP luminescence; P51570; Potency, µM (titrated, usually from 57.5 µM), without a hit: at the highest dose activity change, negative = inhibition, usual class: inhibitors; 270,000 compounds, 0.007% hits; AID 1868, 2009; also: potency is read from the fitted curve at half-maximal effect
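Quantitative HTS: GALK 5 nM, ATP 35 uM, galactose 100 uM, 1 h room temperature, then luciferase-based ATP detection.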
Starred values were filed as active, the others as inactive; ? = inconclusive; nt = no result shown; ! = not active in a repeat; [ ] = dose if it differs, or a comment. In the library only some 1.3% were active in any assay of this set; here they are far more common. Unless noted, calls follow the shape of the dose curve; as a rule, active = well fitted curve in the direction sought with a large enough effect; inconclusive = small, poorly fitted or top-dose-only effect, or another doubt; inactive = no such curve, though single readings can be large; an effect the other way counts as inactive or inconclusive. % is scaled to controls: 0 for no effect and ±100 for the full control effect.

SMILES	Giardia kill	Pin1 inh	TrxR1 substrate	TrxR1 inh	KAT2A inh	GALK inhibitor
O=C(CCC1CCCC1)N1CCc2c([nH]c3ccccc23)C1c1ccc(Cl)cc1 (stereo not given)	nt	5%	-4%[57.1 µM]	18%[57.1 µM]	-14%	nt
O=C(Nc1ccc2oc(-c3cccnc3)nc2c1)c1ccco1	-1	?	55%	?	-15%	2%
O=C1ON=C(c2ccccc2)/C1=C/c1ccc(O)c(O)c1	-22	-3%	7%[2.29 µM]	?	12%	?
CN(Cc1ccccc1C#N)S(=O)(=O)c1cccs1	-9	6%	3%	16%	1%	-1%
O=C(O)c1ccc(/C=C2\SC(=S)N(Nc3ccccc3)C2=O)cc1	-5	3%	-8%	50µM*	-13%	-9%
Cc1ccccc1NC(=O)Cc1nc(COC(=O)c2ccc(S(C)(=O)=O)c([N+](=O)[O-])c2)cs1	8	35%	-3%	3.2µM*	2%	nt
Cc1ccc(NC(=O)c2ccc([N+](=O)[O-])o2)c(C)c1	-90*	5%	-2%	-10%	1%	0%
O=C(NC1=C(NC2CCS(=O)(=O)C2)C(=O)c2ccccc2C1=O)c1ccccc1 (stereo not given)	8	1%	32µM*	50µM*	10%	-3%
Cc1ccc(NC(=O)N/C=C/c2ccco2)cc1	-20	?	18%	16µM*	-17%	1%
COC1=CC(=O)C(O)=C(CCCCCCC/C=C/CCCCCCCC2=C(O)C(=O)C=C(OC)C2=O)C1=O	0	nt	3%	-1%	nt	nt
CC(=O)N1CCc2cc(S(=O)(=O)Nc3ccc(C)c(C)c3)ccc21	nt	-5%	nt	nt	nt	nt
O=C(Cc1ccccc1)Nc1sc2c(c1C(=O)Nc1ccccc1)CCCCC2	nt	?	-4%	40µM*	-1%	nt
Cc1c(C#N)c(NC(=O)CCl)n(Cc2ccccc2)c1C	-1	10%	12%[57.1 µM]	3.5µM*	-8%	5%
O=C1C(Cl)=C(N2CCC(C(=O)O)CC2)C(=O)c2ccccc21	18	-10%	-1%	1.1µM*	?	?
CC1(COc2ccc(CC3SC(=O)NC3=O)cc2)CCCCC1 (stereo not given)	nt	nt	nt	nt	25µM*!	nt
Cc1cccc(N2CCN(C(=O)c3ccc4c(c3)NC(=O)C(CSCc3cccc(F)c3)N4)CC2)c1C (stereo not given)	nt	nt	nt	nt	28µM*	5%
Cc1ccc(CNC(=O)CCC(=O)N2CCSc3ccccc32)cc1	nt	-2%	-9%	0%	0%	nt
O=C(/C=C/c1ccco1)Nc1ccccc1C(=O)Nc1cccc(C(=O)O)c1	-11	?	-9%	?	-2%	-3%
Cc1ccc(S(=O)(=O)CNC(=S)c2cccc(Cl)c2)cc1	-10	18%	4%	14µM*	-2%	0%
COc1ccc(-c2cn3nc(N4CCCC(C(=O)NCc5ccccc5OC)C4)sc3n2)cc1 (stereo not given)	nt	0%	-4%	19%	-2%	nt
N#CC(C#N)=C1c2cc(S(N)(=O)=O)ccc2-c2ccc(S(N)(=O)=O)cc21	-8	2%	9%	10µM*	-3%	-3%
O=C(CCCN1C(=O)/C(=C/c2ccco2)SC1=S)Nc1ccccc1C(=O)O	-6	?	4%[57.1 µM]	?	-25%	-1%
O=C1ON=C(c2cccc([N+](=O)[O-])c2)/C1=C/c1ccc(O)cc1	27	?	-17%[57.1 µM]	7.9µM*	-10%	-6%
CC(/C=C/c1ccco1)=N\NC(=O)CNc1cccc(C)c1	28	2%	0%	17%	-9%	1%
Cc1ccc(-c2ccc(/C=C3/NC(=O)NC3=O)o2)cc1[N+](=O)[O-]	-2	?	-4%	-18%	-13%	0%
SMILES	Giardia kill	Pin1 inh	TrxR1 substrate	TrxR1 inh	KAT2A inh	GALK inhibitor
O=C(/C=C/c1ccco1)Nc1ccccc1C(=O)O	-2	?	-7%[57.1 µM]	14µM*	-12%	5%
Cc1ccc2[nH]c(=O)c(CN(CCO)Cc3nnnn3Cc3ccccc3)cc2c1	-8	1%	-1%	3%	nt	nt
COc1ccc(/C=C/C(=O)c2ccc([N+](=O)[O-])o2)cc1	-21	-1%	-3%	?	-3%	nt
COc1ccc(C(=O)/C=C/c2cc(C(=O)O)cc3c2OCOC3)c(O)c1	9	-1%	-14%	?	-30%	2%
COc1ccc2nc(Nc3sc4c(c3C(N)=O)CCCC4)sc2c1	13	40%	-8%	14µM*	-10%	-2%
COc1ccc(CCNC(=O)c2ccc3c(c2)NC(=O)C(CSCc2cc(C)ccc2C)N3)cc1OC (stereo not given)	nt	nt	nt	nt	28µM*	-3%
Cc1ccc(NC(=O)Cn2c(=O)n(CCCCC(=O)NCCc3ccc(Cl)cc3)c(=O)c3ccccc32)cc1	nt	-2%	2%	17%	-2%	nt
CN(Cc1ccccc1)C(=C(Cl)Cl)/C(=C1/NCCN1C)[N+](=O)[O-]	-3	-12%	1%	-17%	-5%	-8%
CCCCc1nc(S(=O)(=O)c2ccc(Cl)cc2)c(N2CCOCC2)o1	14	-14%	0%[11.4 µM]	1.6µM*	-1%	1%
CCc1cccc2c3c([nH]c12)[C@@](CC)(CC(=O)O)OCC3	nt	nt	nt	nt	13µM*	nt
CCCC[C@@H]1CCCO[C@@](C(=O)NCCOC)(C(F)(F)F)C1	-9	5%	3%[57.1 µM]	26%	nt	nt
COc1ccccc1N1C(=O)CC(Sc2n[nH]c(-c3cccc(C)c3)n2)C1=O (stereo not given)	-10	2%	1%	1.6µM*	-13%	0%
O=C(NNc1ccccc1[N+](=O)[O-])Nc1ccc(Cl)c(Cl)c1	3	-8%	6%[57.1 µM]	13%	-1%	-1%
COc1cc2nc(CCNCc3ccccc3)nc(NC3CCN(C)CC3)c2cc1OC	nt	nt	-4%	?	nt	nt
CC(C)(C)n1ncc2c(=O)n(Cc3ccc(Cl)c(F)c3)cnc21	nt	nt	5%	11%	nt	nt
O=C(Cn1nnc2c(cnn2-c2ccc(F)cc2)c1=O)Nc1ccccc1C(F)(F)F	18	0%	17%	12%	13µM*	3%
Cc1cc2c(s1)c1cnn(Cc3cc(F)c(F)c(F)c3)c(=O)c1n2C	nt	-7%	nt	nt	nt	nt
CC(C(Sc1ccccc1N)c1ccccc1)[N+](=O)[O-] (stereo not given)	-29	-6%	0%	6.3µM*	-19%	2%
CCOC(=O)CSc1nnc(C)c(=O)[nH]1	2	-7%	-2%	-13%	-2%	0%
Fc1ccc(Nc2ccnc(-c3ccoc3)n2)cc1	nt	nt	nt	nt	-9%	nt
CC1=C/C(=C\c2ccc(Br)o2)C(=O)O1	-1	?	-1%	-21%	-1%	-1%
CC1(C)CC(=O)C(C(C#Cc2ccccc2)C2=C(O)CC(C)(C)CC2=O)=C(O)C1	17	-6%	-1%[57.1 µM]	10µM*	-5%	-4%
CCN(CC)c1ccc(/C=N/Nc2ccccc2)c(O)c1	-1	?	-7%	8.9µM*	-14%	2%
